High-throughput results deposited in PubChem by National Center for Advancing Translational Sciences (NCATS).
PLK1 PBD block = blocks phosphopeptide binding to human PLK1 polo-box domain; Plk1 PBD binding of FITC phosphopeptide, fluorescence polarization; 360,000 compounds, 2.8% hits; AID 720504; Potency, µM, usual class: inhibitors; further: series mostly up to about 57 µM; nearly all actives have a fitted effect of over 65% in size
Target sequence (P53350 whole entry, looked up, the tested form may be a part): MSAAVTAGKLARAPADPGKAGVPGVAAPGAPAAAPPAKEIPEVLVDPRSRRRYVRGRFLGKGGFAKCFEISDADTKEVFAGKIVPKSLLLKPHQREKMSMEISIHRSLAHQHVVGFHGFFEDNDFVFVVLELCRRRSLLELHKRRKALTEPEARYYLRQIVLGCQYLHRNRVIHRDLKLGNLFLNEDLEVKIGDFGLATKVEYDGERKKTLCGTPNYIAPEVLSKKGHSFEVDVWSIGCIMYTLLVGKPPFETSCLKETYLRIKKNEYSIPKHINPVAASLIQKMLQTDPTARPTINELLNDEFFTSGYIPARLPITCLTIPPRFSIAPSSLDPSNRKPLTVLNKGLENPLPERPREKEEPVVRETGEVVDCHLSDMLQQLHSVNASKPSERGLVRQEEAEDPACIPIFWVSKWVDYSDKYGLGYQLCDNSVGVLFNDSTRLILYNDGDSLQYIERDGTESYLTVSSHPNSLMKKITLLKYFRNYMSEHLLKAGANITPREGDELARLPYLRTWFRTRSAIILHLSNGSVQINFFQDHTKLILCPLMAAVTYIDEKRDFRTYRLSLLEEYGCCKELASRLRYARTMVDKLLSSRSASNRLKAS
Tau fibril FP = blocks human tau fibril formation measured by polarization; P10636; K18 P301L tau heparin fibrillization, Alexa594 FP, 6 h; Potency, µM (top dose mostly 57.7 µM), actives largely listed as inhibitors; 280,000 compounds, 0.39% hits; AID 1468; further: nearly all actives have a fitted effect of over 55% in size
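Recombinant K18 P301L […], labeled with Alexa 594 at 0.24 uM over 15 uM unlabeled; heparin inducer 20 uM final; 37 C, 6 hr; FP endpoint.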
Tau fluor counter = counter-screen for tau fibril formation inhibitors | Potency, µM (doses to about 57.7 µM) | tau K18 P301L Alexa594 fluorescence, heparin fibrillization | 280,000 compounds, 0.93% hits; further: nearly all actives have a fitted effect of over 55% in size
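Human K18 P301L tau (15 uM unlabeled plus 0.24 uM Alexa 594-labeled, final) in 100 mM sodium acetate pH 7 was mixed with compound and 20 uM heparin and incubated 6 hr at 37 C.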
Sfp inh = inhibitors of Bacillus subtilis Sfp phosphopantetheinyl transferase; Q9F4F7; Biochemical Sfp PPTase activity, qHTS; Potency, µM, usual class: inhibitors; 310,000 compounds, 3.5% hits; AID 1490;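 further: the enzyme is Sfp with the accession as filed and its product quenches rhodamine fluorescence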
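Fluorescence-quenching assay: 15 nM Sfp-PPTase preincubated 15 min at room temperature with compound, then 5 uM rhodamine-CoA and 12.5 uM BHQ-2-labelled YbbR peptide added. Fluorescence (ex 525/em 598 nm) read at start and after 30 min; difference gives rate.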
Tau ThT inhib = inhibitors of human tau fibril formation, thioflavin T binding | P10636 | recombinant tau K18 P301L (four-repeat tau fragment), heparin-induced fibrillization, ThT fluorescence | Potency, µM (top dose mostly 57.4 µM), usual class: inhibitors | 270,000 compounds, 2.1% hits | AID 1460; further: nearly all actives have a fitted effect of over 55% in size
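Heparin-induced fibrillization of the P301L-mutant K18 repeat-domain fragment of human tau was followed by ThT binding in quantitative high-throughput format.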
VDR inhibitor = blocks the human vitamin D receptor | VDR-SRC2-3 peptide fluorescence polarization, 2 h | Potency, µM, hits mostly inhibitors | 400,000 compounds, 0.93% hits | AID 504847
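Signal is fluorescence polarization, reporting how far test compounds block the interaction of VDR with the SRC2-3 coregulator peptide after a 2 h room-temperature incubation.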
Numbers stand for hits; – = inactive; ? = inconclusive; · = no result given; ! = repeats disagree; [ ] = remark or other dose. Most compounds without a hit are left out; they make up all but 6% or so of the library. The call rests on the fitted dose curve; in most records, active means well fitted curve in the direction sought with a large enough effect; inconclusive means small, poorly fitted or top-dose-only effect, or another doubt; inactive means no such curve, though single readings can be large; an effect the other way counts as inactive or inconclusive.

SMILES	PLK1 PBD block	Tau fibril FP	Tau fluor counter	Sfp inh	Tau ThT inhib	VDR inhibitor
Cc1cccc(/C=N/NC(=O)Cn2nc(C)cc2C)n1	–	–	–	?	–	–
Cc1n[nH]c(=O)nc1NCC1CCCO1 (centres undefined)	27µM	–	–	?	–	–
Cc1ccc2c(c1)sc1nc(-c3cc4ccccc4oc3=O)cn12	·	–	–	·	–	–
Cc1ccc(C)c(C(=O)CCC(=O)Nc2ccc(N3CCN(C)CC3)cc2C)c1	–	·	·	·	·	–
Cc1ccc(F)cc1C(=O)N1CCCCC1c1cc(C(=O)Nc2ccccc2)no1 (centres undefined)	–	·	·	·	·	·
Cc1[nH]c(C)c(S(=O)(=O)Nc2cccc(Cl)c2C)c1C(=O)N1CCCCC1	30µM	·	·	–	·	?
Cc1ccc(-n2nc(CO)c(C(=O)NCc3cccs3)n2)cc1C	·	–	–	·	–	–
COc1ccccc1CNC(=O)C(C)n1nc(C)n2c(cc3occc32)c1=O (centres undefined)	27µM	·	·	–	·	?
Cc1cc(-c2ccc(N=Nc3c(S(=O)(=O)O)cc4cc(S(=O)(=O)O)cc(N)c4c3O)c(C)c2)ccc1N=Nc1c(S(=O)(=O)O)cc2cc(S(=O)(=O)O)cc(N)c2c1O	·	·	·	11µM	·	?
COc1ccc(CNC(=O)C2CCCN(Cc3nc(-c4cccc(C)c4)oc3C)C2)cc1 (centres undefined)	–	–	–	56µM	–	–
CC1=CC(=O)C=C(C)C1=NOS(=O)(=O)c1ccccc1	–	?	?	–	14µM	–
O=C(Nc1ccc(NC(=O)c2ccccc2)nc1)c1ccncc1	17µM	–	–	–	–	?
CN(C)c1ccc(C2NCCS2)cc1 (centres undefined)	–	?	–	–	28µM	?
Cc1ccc(S(=O)(=O)c2nc(Nc3ccccc3)sc2Cl)cc1	30µM	?	14µM[quencher]	–	–	–
O=C1N[C@H](Cc2ccccc2)C(=O)N1Cc1cccc2ccccc12	·	–	–	–	–	–
CCc1ccc(NC(=O)Nc2ccc3c(c2)N(C)C(=O)CS3)cc1	?	?	17.8µM[quencher]	–	–	?
CC(C)c1nn2c(=O)cc(COC(=O)c3ccccc3NC(=O)C3CCCCC3)nc2s1	·	–	–	·	–	–
CCOC(=O)CC(=O)CSc1ccc2nnc(-c3cccc(F)c3)n2n1	–	–	–	–	–	–
O=C1CC(c2ccco2)CC(O)=C1C=Nc1cc(Cl)cc(Cl)c1 (centres undefined)	–	?	–	39.8µM	?	–
CC1CCCN(S(=O)(=O)c2ccc3oc(=O)ccc3c2)C1 (centres undefined)	–	·	·	–	·	–
CCc1ccc(S(=O)(=O)N2CCN(C(=O)c3cccnc3)CC2)cc1	–	·	·	–	·	–
CCCCCCSc1ccc([C@@H]2[C@@H]3C(=O)N(C)C(=O)[C@@H]3[C@]3(C(=O)OC)CCCCN23)cc1OC	–	·	·	·	·	–
COc1ccc(S(=O)(=O)Cc2ccc(C(=O)NC(C)C)o2)cc1	21µM	–	–	–	–	?
Cc1ccc2scc(CN3CCCC3)c2c1	–	·	·	·	·	–
CCOC(=O)[C@]12CCC=C1N(Cc1ccccc1)C(=O)[C@H](CC(=O)NCCCN1CCCC1=O)C2	–	·	·	·	·	·
SMILES	PLK1 PBD block	Tau fibril FP	Tau fluor counter	Sfp inh	Tau ThT inhib	VDR inhibitor
O=C(CN1C(=O)N/C(=C\c2ccccc2OCc2ccc(C(=O)O)cc2)C1=O)Nc1ccc(F)cc1	–	·	·	–	·	–
CC(=O)N1CCN(c2ccc(NC(=O)c3ccc([N+](=O)[O-])cc3)cc2)CC1	–	·	·	–	·	–
CCN(CC)CCCN1C=C2C(=O)C(C)(OC(=O)c3cccs3)C(=O)C=C2C=C1CCCC(=O)OC (centres undefined)	·	–[11.6 µM]	–[11.6 µM]	–	–[11.5 µM]	·
CCCN1CCN(CCCNC(=O)Cn2nc(C)n3c(cc4cc(OC)ccc43)c2=O)CC1	–	·	·	–	·	–
COC(=O)C1CCN(C2CN(Cc3ccc(C)cc3)S(=O)(=O)C2)CC1 (centres undefined)	–	·	·	·	·	·
COc1cc(NS(=O)(=O)c2ccc(Nc3nc(-c4ccccc4)cs3)cc2)nc(OC)n1	26.7µM	?	12.6µM[quencher]	–	?	–
COc1ccccc1CCNC(=O)COc1cccc2c1OC(C)(C)C2	–	·	·	·	·	–
COC1[C@@H](OC)C[C@H](C)[C@@H](OC)C2=CC(=O)C=C(NC(=O)/C(C)=C/C=C\[C@H](OC)[C@@H](OC(N)=O)/C(C)=C/[C@@H]1C)C2=O (some centres undefined)	·	·	·	–	·	79.4µM
CN(C)S(=O)(=O)NCCNC(=O)c1cc(OCC(F)(F)F)ccc1OCC(F)(F)F	–	–	–	–	–	–
O=C1CC(=O)N(c2cccc(F)c2)N1	–	–	–	–	?	–
COc1ccc(NS(=O)(=O)c2ccc(-n3nnc4ccccc43)c([N+](=O)[O-])c2)cc1	–	?	?	–	–	–
CCCCOC(=O)c1c(C)oc2c1cc(NS(=O)(=O)c1cc(OC)ccc1OC)c1ccccc12	·	–	?	·	?	–
Cc1ccc(NS(=O)(=O)c2coc(C(N)=O)c2)cc1F	23.8µM	·	·	–	·	–
O=C(COC(=O)CCNS(=O)(=O)c1ccc(Cl)cc1)Nc1ccccc1OC(F)F	–	·	·	·	·	–
O=c1[nH]c(N2CCCCC2)nc2ncn(Cc3ccccc3)c12	26.7µM	–	–	–	–	?
Cc1ccc2c(c1)=C(c1sc(N(C)c3ccc(O)cc3)nc1O)C(=O)N=2	38µM	·	·	–	·	–
CCOc1ccc(-n2cc(C(=O)Nc3ccccc3OCC)c3cc(OC)c(OC)cc3c2=O)cc1	·	–	–	·	–	–
COc1cc(/C=C(\CC(=O)O)c2nc3ccccc3s2)cc(OC)c1O	–	–	–	35µM	?	–
COc1ccc(C2=NN(C(=O)c3cccs3)C(O)(C(F)(F)F)C2)cc1 (centres undefined)	–	–	?	45µM	?	–
CCOc1ccccc1NC(=O)Cn1c(=O)oc2cc(Cl)ccc21	–	·	·	–	·	–
N=C1/C(=C/c2coc3ccccc3c2=O)C(=O)N=C2SC(c3ccco3)=NN12	?	–	–	40µM	?	?
Fc1ccccc1SCc1nnc(-c2ccccc2Br)o1	3.4µM	–	–	–	–	45µM
COc1ccc(OC)c(NC(=O)c2ccc(CN(c3cc(Cl)ccc3C)S(=O)(=O)c3ccccc3)cc2)c1	–	–	–	79.4µM	–	–
CCOC(=O)C(NC(=O)CC)(N1CCc2ccccc2C1)C(F)(F)F (centres undefined)	–	?	–	–	22µM	–
CCCc1ccc(S(=O)(=O)NCc2nnc(SC)n2C)cc1	–	·	·	–	·	–
SMILES	PLK1 PBD block	Tau fibril FP	Tau fluor counter	Sfp inh	Tau ThT inhib	VDR inhibitor
COc1ccc(N2C(=S)N(C(=O)c3ccccc3)C(=Nc3ccccc3)C2=Nc2ccccc2)cc1	21µM	·	·	·	·	?
Cn1c(=O)c2[nH]c(-c3ccccc3Cl)c(O)c2n(C)c1=O	–	–	–	?	–	–
CCOc1ccc(N=C2NC(=O)S/C2=C\c2ccc(Cl)cc2)cc1	–	–	–	–	?	–
O=C(Nc1ccc2nc(SCC(=O)N3CCOCC3)sc2c1)c1ccc(F)cc1	·	–	–	·	–	–
COCCNC(=O)c1ccc2c(c1)NC(=O)C(CS(=O)(=O)Cc1ccc(F)cc1Cl)N2 (centres undefined)	·	?	–	·	?	–
O=C(N/N=C/C(Cl)=C/c1ccccc1)c1ccco1	?	–	–	–	–	–
